Reference: the supplement of paper PMC10849652
Of roughly 8,800 targets only a part is listed; those with a hit were picked by preference. About 0.5% of all pairs of compound and target were hits. Unmarked numbers belong to inactive results.

Tests used:
Assay in all cases: log2 fold change, soluble protein after heating vs DMSO (PISA); higher = thermal stabilisation; K562 lysate, 10 uM; active = over 0.2 and 3.5 SD of the protein, either way, in both replicates (recomputed)
lapatinib = compound: CS(=O)(=O)CCNCc1ccc(-c2ccc3ncnc(Nc4ccc(OCc5cccc(F)c5)c(Cl)c4)c3c2)o1 [lapatinib]
Outline: (§1)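 To prepare the extract, K562 pellets were dounce-homogenised in PBS pH 7.4 with 1 mM MgCl2, giving crude material at 1 mg/mL protein. This was treated with 10 μM compound for 30 min, then heated in aliquots for 3 min over 48°C-58°C before pooling and addition of NP-40 to 0.5% at 4°C. Centrifugation at 21,000xg for 90 min left soluble protein in the supernatant, which TMTpro 16plex LC-MS/MS quantified with equalised channel sums. Results are log-two fold changes in thermal stability compared with solvent controls, from duplicates.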

pictilisib = compound: CS(=O)(=O)N1CCN(Cc2cc3nc(-c4cccc5[nH]ncc45)nc(N4CCOCC4)c3s2)CC1 [pictilisib]
Outline: as §1

crizotinib = compound: C[C@@H](Oc1cc(-c2cnn(C3CCNCC3)c2)cnc1N)c1c(Cl)ccc(F)c1Cl [crizotinib]
Outline: as §1

[1] = compound: C[C@H](C1=CC=C(C=C1)C(=O)NC2=C3C=CNC3=NC=C2)N
Outline: as §1

duvelisib = compound: C[C@H](Nc1ncnc2nc[nH]c12)c1cc2cccc(Cl)c2c(=O)n1-c1ccccc1 [duvelisib]
Outline: as §1

gandotinib = compound: Cc1cc(Nc2cc(CN3CCOCC3)c3nc(C)c(Cc4ccc(Cl)cc4F)n3n2)n[nH]1 [gandotinib]
Outline: as §1

tozasertib = compound: Cc1cc(Nc2cc(N3CCN(C)CC3)nc(Sc3ccc(NC(=O)C4CC4)cc3)n2)n[nH]1 [tozasertib]
Outline: as §1

doramapimod = compound: Cc1ccc(-n2nc(C(C)(C)C)cc2NC(=O)Nc2ccc(OCCN3CCOCC3)c3ccccc23)cc1 [doramapimod]
Outline: as §1

bafetinib = compound: Cc1ccc(NC(=O)c2ccc(CN3CC[C@H](N(C)C)C3)c(C(F)(F)F)c2)cc1Nc1nccc(-c2cncnc2)n1 [bafetinib]
Outline: as §1

[2] = compound: Cc1cccc(CC(=O)N2CCc3c2ccc(-c2cn(C)c4ncnc(N)c24)c3F)n1
Outline: as §1

nilotinib = compound: Cc1cn(-c2cc(NC(=O)c3ccc(C)c(Nc4nccc(-c5cccnc5)n4)c3)cc(C(F)(F)F)c2)cn1 [nilotinib]
Outline: as §1

[3] = compound: Cc1nc(Nc2n[nH]c3c2CN(C(=O)N[C@H](CN(C)C)c2ccccc2)C3(C)C)c2sccc2n1
Outline: as §1

dasatinib = compound: Cc1nc(Nc2ncc(C(=O)Nc3c(C)cccc3Cl)s2)cc(N2CCN(CCO)CC2)n1 [dasatinib]
Outline: as §1

[4] = compound: Cc1ncc(-c2ccnc(Nc3ccc(S(C)(=O)=O)cc3)n2)n1C(C)C
Outline: as §1

[5] = compound: Cn1cc(-c2ccc3c(c2)CCN3C(=O)Cc2cccc(C(F)(F)F)c2)c2c(N)ncnc21
Outline: as §1

quisinostat = compound: Cn1cc(CNCC2CCN(c3ncc(C(=O)NO)cn3)CC2)c2ccccc21 [quisinostat]
Outline: as §1

tipifarnib = compound: Cn1cncc1[C@@](N)(c1ccc(Cl)cc1)c1ccc2c(c1)c(-c1cccc(Cl)c1)cc(=O)n2C [tipifarnib]
Outline: as §1

[6] = compound: NC(=O)Nc1cc(-c2cccc(F)c2)sc1C(=O)N[C@H]1CCCNC1
Outline: as §1

[7] = compound: NC(=O)c1cnc(N[C@@H]2CCCC[C@@H]2N)nc1Nc1cccc(-n2nccn2)c1
Outline: as §1

[8] = compound: NC1(c2ccc(-c3nc4ccn5c(=O)[nH]nc5c4cc3-c3ccccc3)cc2)CCC1
Outline: as §1

Chain of UniProt Q86WA6 (Q86WA6 whole entry, looked up): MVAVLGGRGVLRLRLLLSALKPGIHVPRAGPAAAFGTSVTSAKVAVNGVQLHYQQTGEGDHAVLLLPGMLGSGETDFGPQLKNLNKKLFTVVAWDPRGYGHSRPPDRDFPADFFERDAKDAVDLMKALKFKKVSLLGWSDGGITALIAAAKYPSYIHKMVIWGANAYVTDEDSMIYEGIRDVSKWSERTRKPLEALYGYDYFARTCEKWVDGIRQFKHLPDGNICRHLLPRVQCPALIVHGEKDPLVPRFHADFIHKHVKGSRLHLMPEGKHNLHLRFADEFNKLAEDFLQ
Chain of UniProt Q9NXV6 (Q9NXV6 whole entry, looked up): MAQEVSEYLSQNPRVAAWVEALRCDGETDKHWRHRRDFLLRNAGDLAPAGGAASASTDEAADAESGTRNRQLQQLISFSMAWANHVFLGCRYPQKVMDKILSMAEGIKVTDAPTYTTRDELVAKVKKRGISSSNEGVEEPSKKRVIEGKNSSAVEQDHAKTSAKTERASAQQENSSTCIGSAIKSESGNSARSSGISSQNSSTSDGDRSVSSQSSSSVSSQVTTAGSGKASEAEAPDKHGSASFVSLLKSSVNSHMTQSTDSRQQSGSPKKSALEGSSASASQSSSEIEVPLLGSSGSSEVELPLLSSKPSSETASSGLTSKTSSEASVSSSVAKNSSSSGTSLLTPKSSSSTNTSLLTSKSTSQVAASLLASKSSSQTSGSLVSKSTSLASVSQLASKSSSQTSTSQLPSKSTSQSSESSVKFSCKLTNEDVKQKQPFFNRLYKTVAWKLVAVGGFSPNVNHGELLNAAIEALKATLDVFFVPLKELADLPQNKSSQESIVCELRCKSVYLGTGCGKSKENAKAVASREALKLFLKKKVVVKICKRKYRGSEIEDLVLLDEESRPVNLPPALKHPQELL
Chain of UniProt Q9BV29 (Q9BV29 whole entry, looked up): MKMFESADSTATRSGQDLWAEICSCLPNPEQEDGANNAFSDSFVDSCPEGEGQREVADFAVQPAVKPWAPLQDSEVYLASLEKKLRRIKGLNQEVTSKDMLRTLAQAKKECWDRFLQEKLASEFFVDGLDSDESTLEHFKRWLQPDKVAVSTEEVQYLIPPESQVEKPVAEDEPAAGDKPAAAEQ
Chain of UniProt O75909 (O75909 whole entry, looked up): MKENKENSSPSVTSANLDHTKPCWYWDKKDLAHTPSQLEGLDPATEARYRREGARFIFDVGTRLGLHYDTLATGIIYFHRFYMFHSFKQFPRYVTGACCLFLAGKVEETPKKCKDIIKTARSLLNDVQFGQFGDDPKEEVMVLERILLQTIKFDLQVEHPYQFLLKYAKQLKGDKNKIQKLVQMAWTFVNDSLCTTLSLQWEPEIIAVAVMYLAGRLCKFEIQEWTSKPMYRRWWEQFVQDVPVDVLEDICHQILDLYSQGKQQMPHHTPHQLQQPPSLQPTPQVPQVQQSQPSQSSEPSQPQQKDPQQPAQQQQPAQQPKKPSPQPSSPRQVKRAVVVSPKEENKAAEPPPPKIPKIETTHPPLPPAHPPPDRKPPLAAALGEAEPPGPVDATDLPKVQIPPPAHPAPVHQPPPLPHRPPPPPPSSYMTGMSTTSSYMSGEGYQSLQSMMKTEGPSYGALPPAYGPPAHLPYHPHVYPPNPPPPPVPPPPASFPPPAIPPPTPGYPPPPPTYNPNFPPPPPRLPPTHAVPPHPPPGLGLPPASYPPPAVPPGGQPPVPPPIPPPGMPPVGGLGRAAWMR
Chain of UniProt Q96ER9 (Q96ER9 whole entry, looked up): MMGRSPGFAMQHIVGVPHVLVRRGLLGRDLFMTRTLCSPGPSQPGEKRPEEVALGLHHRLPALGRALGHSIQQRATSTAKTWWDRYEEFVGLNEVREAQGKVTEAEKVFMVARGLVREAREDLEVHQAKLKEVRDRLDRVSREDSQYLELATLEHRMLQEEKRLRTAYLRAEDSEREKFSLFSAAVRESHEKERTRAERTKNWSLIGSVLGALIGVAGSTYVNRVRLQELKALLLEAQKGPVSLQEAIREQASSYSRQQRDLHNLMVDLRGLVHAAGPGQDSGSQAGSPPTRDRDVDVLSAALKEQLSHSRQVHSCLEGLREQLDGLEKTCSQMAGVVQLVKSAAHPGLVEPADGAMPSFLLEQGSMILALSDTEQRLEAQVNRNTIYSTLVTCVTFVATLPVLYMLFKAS
Chain of UniProt P21953 (P21953 whole entry, looked up): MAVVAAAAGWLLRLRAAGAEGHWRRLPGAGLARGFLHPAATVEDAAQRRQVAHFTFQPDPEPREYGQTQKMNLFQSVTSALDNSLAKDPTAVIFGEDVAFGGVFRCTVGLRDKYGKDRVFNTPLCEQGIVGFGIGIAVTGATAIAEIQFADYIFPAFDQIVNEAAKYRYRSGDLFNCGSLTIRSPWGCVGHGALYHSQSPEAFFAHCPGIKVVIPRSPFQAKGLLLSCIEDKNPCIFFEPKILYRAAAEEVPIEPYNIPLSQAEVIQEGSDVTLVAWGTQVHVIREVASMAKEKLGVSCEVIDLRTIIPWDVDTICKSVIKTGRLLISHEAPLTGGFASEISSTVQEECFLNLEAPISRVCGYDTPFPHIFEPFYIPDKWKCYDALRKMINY
Chain of UniProt O60566 (O60566 whole entry, looked up): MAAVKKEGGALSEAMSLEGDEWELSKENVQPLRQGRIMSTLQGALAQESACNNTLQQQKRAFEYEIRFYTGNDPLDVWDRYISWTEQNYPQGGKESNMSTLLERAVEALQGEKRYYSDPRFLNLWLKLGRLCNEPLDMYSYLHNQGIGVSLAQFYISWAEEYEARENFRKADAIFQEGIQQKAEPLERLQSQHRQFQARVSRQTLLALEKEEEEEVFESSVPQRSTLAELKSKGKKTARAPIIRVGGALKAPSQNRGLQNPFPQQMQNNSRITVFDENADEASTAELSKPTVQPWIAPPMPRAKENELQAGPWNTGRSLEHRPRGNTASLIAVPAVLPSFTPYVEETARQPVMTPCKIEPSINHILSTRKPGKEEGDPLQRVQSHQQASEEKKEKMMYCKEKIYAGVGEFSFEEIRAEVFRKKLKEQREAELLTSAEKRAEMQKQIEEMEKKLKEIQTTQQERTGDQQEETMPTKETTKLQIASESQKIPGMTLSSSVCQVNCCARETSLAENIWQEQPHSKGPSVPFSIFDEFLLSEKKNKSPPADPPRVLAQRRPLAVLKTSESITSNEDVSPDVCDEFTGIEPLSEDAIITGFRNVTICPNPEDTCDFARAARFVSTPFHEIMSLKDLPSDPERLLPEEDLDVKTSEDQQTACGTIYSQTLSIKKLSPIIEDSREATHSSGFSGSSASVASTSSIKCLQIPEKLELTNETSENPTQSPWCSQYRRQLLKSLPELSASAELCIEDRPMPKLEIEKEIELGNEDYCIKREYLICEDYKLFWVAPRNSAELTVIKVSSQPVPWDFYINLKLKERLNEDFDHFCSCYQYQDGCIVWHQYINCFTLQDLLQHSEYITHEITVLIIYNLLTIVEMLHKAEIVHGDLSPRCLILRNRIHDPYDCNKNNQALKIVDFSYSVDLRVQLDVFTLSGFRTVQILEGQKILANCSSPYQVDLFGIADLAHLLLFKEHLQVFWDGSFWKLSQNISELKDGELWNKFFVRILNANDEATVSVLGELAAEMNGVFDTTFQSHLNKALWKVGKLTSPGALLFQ
Chain of UniProt Q9Y487 (Q9Y487 whole entry, looked up): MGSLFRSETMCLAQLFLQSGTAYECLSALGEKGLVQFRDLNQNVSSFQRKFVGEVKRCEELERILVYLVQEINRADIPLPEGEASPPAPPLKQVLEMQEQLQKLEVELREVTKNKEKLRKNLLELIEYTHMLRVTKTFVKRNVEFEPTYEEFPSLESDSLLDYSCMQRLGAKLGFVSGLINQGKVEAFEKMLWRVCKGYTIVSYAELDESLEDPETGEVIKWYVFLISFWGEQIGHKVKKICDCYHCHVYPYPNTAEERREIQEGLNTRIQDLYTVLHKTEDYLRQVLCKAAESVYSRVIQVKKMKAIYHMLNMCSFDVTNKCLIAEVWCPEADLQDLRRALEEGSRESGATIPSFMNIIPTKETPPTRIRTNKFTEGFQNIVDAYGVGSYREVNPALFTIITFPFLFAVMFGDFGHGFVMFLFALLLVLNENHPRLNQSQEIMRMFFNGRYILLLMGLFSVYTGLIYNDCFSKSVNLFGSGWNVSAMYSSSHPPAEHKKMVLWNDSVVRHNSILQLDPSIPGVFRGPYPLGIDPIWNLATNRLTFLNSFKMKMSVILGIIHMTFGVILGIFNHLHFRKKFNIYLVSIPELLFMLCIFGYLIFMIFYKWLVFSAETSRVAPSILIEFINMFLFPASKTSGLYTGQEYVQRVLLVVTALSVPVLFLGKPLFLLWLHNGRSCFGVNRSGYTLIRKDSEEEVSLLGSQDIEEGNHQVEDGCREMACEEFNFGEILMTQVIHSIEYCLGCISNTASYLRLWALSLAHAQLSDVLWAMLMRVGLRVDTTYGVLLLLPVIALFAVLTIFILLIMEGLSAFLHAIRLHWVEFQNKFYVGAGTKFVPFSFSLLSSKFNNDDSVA
Chain of UniProt Q96JB5 (Q96JB5 whole entry, looked up): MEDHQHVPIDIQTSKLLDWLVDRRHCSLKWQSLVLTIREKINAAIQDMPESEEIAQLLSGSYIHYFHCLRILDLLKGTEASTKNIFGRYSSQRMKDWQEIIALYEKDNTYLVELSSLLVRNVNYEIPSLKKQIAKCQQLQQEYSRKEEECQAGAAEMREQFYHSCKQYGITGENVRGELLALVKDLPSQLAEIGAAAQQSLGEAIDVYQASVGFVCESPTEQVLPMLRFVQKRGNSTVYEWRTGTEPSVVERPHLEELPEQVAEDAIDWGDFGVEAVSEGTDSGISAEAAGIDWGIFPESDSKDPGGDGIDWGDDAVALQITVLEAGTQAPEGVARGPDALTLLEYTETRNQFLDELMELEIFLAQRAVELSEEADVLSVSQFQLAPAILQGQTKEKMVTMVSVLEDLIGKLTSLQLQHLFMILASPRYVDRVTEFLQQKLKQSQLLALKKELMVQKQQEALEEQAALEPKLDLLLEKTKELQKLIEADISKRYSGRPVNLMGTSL

| Target | log2 fold change (lapatinib) | log2 fold change (pictilisib) | log2 fold change (crizotinib) | log2 fold change [1] | log2 fold change (duvelisib) | log2 fold change (gandotinib) | log2 fold change (tozasertib) | log2 fold change (doramapimod) | log2 fold change (bafetinib) | log2 fold change [2] | log2 fold change (nilotinib) | log2 fold change [3] | log2 fold change (dasatinib) | log2 fold change [4] | log2 fold change [5] | log2 fold change (quisinostat) | log2 fold change (tipifarnib) | log2 fold change [6] | log2 fold change [7] | log2 fold change [8] |
| --- | --- | --- | --- | --- | --- | --- | --- | --- | --- | --- | --- | --- | --- | --- | --- | --- | --- | --- | --- | --- |
| CCNK isoform 4 (UniProt O75909) | 0.001 | 0.013 | -0.008 | -0.213 (active) | 0.044 | 0.161 | -0.023 | 0.113 | -0.051 | 0.109 | 0.011 | -0.03 | -0.051 | -0.009 | 0.003 | 0.009 | -0.004 | -0.006 | -0.005 | -0.011 |
| CDKN1C (UniProt P49918) | 0.027 | -0.033 | 0.105 | -0.025 | -0.035 | -0.046 | -0.095 | -0.045 | 0.049 | 0.071 | -0.054 | -0.035 | 0.083 | 0.094 | 0.055 | 0.091 | 0.037 | -0.091 | -0.101 | 0.04 |
| BRD3 (UniProt Q15059) | 0.014 | 0.004 | -0.022 | -0.333 (active) | 0.1 | 0.147 | 0.048 | -0.074 | -0.016 | 0.154 | -0.069 | 0.074 | -0.011 | 0.025 | -0.018 | 0.013 | 0.013 | 0.066 | -0.024 | -0.185 |
| CCNB1 (UniProt P14635) | -0.029 | -0.01 | -0.024 | -0.019 | 0.033 | -0.078 | 0.005 | 0.03 | -0.004 | 0.091 | -0.04 | 0.037 | -0.016 | 0.369 (active) | -0.021 | 0.035 | -0.005 | 0.005 | 0.165 | 0.006 |
| CCDC32 isoform 2 (UniProt Q9BV29) | 0.04 | 0.02 | -0.021 | -0.195 | 0.024 | 0.025 | 0.062 | 0.007 | -0.087 | 0.085 | -0.009 | 0.024 | 0.021 | 0.105 | -0.001 | -0.05 | 0.076 | -0.028 | -0.05 | -0.03 |
| CHCHD1 (UniProt Q96BP2) | 0.025 | 0.001 | -0.069 | 1.33 (active) | 0.052 | -0.314 | -0.016 | 0.039 | 0.003 | -0.35 (active) | -0.09 | -0.023 | 0.084 | -0.043 | -0.097 | -0.174 | -0.03 | 0 | -0.023 | -0.019 |
| BCKDHB (UniProt P21953) | 0.005 | -0.043 | -0.055 | 0.083 | 0.026 | 0.015 | 0.09 | 0.064 | -0.052 | -0.017 | 0.068 | 0.007 | 0.062 | 0.084 | 0.039 | 0.031 | -0.069 | -0.005 | 0.007 | -0.039 |
| CCDC51 (UniProt Q96ER9) | -0.038 | -0.055 | -0.01 | 0.259 (active) | -0.034 | -0.217 (active) | 0.007 | -0.053 | -0.106 | -0.232 | -0.037 | -0.049 | -0.016 | 0.035 | -0.014 | 0.017 | -0.082 | 0.02 | -0.015 | -0.04 |
| CDK13 (UniProt Q14004) | -0.077 | 0.108 | 0.08 | 0.025 | -0.006 | -0.1 | 0.027 | 0.002 | 0.101 | -0.046 | -0.081 | 0 | 0.004 | -0.051 | 0.005 | 0.068 | 0.032 | -0.039 | 0.033 | 0.131 |
| CDKN2AIP (UniProt Q9NXV6) | -0.015 | -0.036 | 0.024 | -0.04 | 0.017 | 0.08 | -0.034 | 0.043 | 0.016 | 0.026 | 0.002 | -0.023 | -0.004 | -0.008 | -0.014 | -0.031 | 0.005 | 0.008 | -0.01 | 0.001 |
| ATP6V0A2 (UniProt Q9Y487) | -0.07 | -0.047 | -0.016 | -0.227 (active) | 0.026 | 0.108 | 0.004 | 0.023 | -0.046 | 0.13 | 0.034 | -0.008 | -0.028 | 0.027 | 0.003 | -0.065 | -0.033 | -0.011 | 0.001 | -0.001 |
| ATAD3B (UniProt Q5T9A4) | 0.003 | -0.035 | -0.091 | 0.308 (active) | 0.007 | -0.169 | 0.014 | 0.003 | -0.074 | -0.129 | -0.017 | 0.019 | 0.01 | -0.026 | 0.046 | 0.018 | -0.004 | 0.051 | -0.006 | 0.006 |
| CDK5RAP3 isoform 4 (UniProt Q96JB5) | -0.013 | -0.028 | -0.054 | -0.231 (active) | -0.002 | 0.173 | 0.019 | 0.017 | -0.02 | 0.211 | 0.003 | -0.016 | -0.067 | 0.006 | 0.045 | -0.03 | -0.043 | 0.023 | 0.026 | -0.007 |
| CDC123 (UniProt O75794) | 0.016 | -0.011 | -0.012 | 0.032 | 0.02 | 0.335 (active) | -0.022 | -0.032 | -0.049 | -0.048 | 0.026 | -0.011 | -0.006 | -0.104 | 0.033 | 0.008 | -0.008 | 0.022 | -0.009 | 0.017 |
| BPHL (UniProt Q86WA6) | -0.099 | -0.366 (active) | 0.099 | 0.051 | 0.061 | -0.077 | 0.034 | -0.003 | 0.132 | -0.058 | -0.049 | 0.084 | 0.008 | -0.043 | 0.055 | -0.02 | 0.01 | -0.03 | 0.016 | 0.022 |
| BUB1B isoform 3 (UniProt O60566) | 0.009 | -0.038 | -0.059 | 0.007 | 0.024 | -0.04 | -0.01 | 0.019 | -0.029 | 0.035 | 0.007 | -0.012 | -0.015 | 0.014 | 0.024 | -0.076 | -0.013 | 0.028 | -0.003 | -0.004 |
